Compound activity (PubChem)
NFkB transloc inh = blocks IL-1B driven NFkB nuclear translocation in HUVEC cells; HUVEC IL-1B NFkB p65 nuclear translocation imaging; inhibition, % at 2 µM; 94,000 compounds, 0.43% hits;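 active means inhibition above about 30% together with a positive call from visual inspection of the well image, limit read from the data; inconclusive means inhibition above a set limit but visual check negative; inactive means inhibition not above a set limit, visual check negative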;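 further: nuclear over cytoplasmic p65 intensity ratio measured by imaging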
IL1B cytotox = toxic to HUVEC cells under IL-1B stimulation; cell count reduction, % at 2 µM; 94,000 compounds, 0.41% hits; HUVEC cell count loss, Hoechst imaging, IL-1B stimulated;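 active means cell count reduction more than 3 SD above the screen-wide mean, cut at about 70% in these data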
Insulin prom inh = TRM-6 insulin promoter activity inhibition; TRM-6 cells (human fetal islet line), insulin promoter-eGFP reporter, imaging; reporter expression induced with tamoxifen; 130,000 compounds, 0.9% hits; inhibition, % at 2 µM;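 active means inhibition above the mean plus 3 SD, with well images judged a real hit on visual review, cut at about 60% in these data, passing the limit was not always enough; inconclusive means inhibition over the cutoff but images rejected on review; inactive means inhibition not above the cutoff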
NFkB transloc pot = enhances IL-1B driven NFkB nuclear translocation | HUVEC IL-1B NFkB p65 nuclear translocation imaging | 94,000 compounds, 0.3% hits | activation, % at 2 µM | AID 819;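 active means activation above 40%, about the mean plus 3 SD, also judged a hit on visual image review; inconclusive means activation above 40% but not a hit on visual review; inactive means activation not above 40% and no visual hit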;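 further: percent activation is computed from the nuclear over cytoplasmic p65 intensity ratio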
Hits are given with their value; i = inactive; ? = inconclusive; nt = no result given. Only some compounds are listed: those with a hit (about 1.3% of all), similar ones and a draw of the others.

SMILES | NFkB transloc inh | IL1B cytotox | Insulin prom inh | NFkB transloc pot
O=C/C(=C\Nc1ccc(Cl)cn1)c1nc2cc(Cl)ccc2o1 | i | i | nt | 50
Cc1nc(S(=O)(=O)Cc2ccccc2Cl)nc2c1CCC2 | nt | nt | 73 | nt
COc1ccc(CNC(=O)C2CCN(S(=O)(=O)c3cc(OC)ccc3OC)CC2)cc1 | i | i | i | i
Cc1cccc(C)c1OCC(=O)Nc1oc(-c2ccccc2)c(-c2ccccc2)c1C#N | 49 | i | i | i
COc1ccc(-c2nc(N3CCC(C)CC3)[nH]c(=O)c2C#N)cc1 | i | i | 71 | i
COc1ccc(S(=O)(=O)N2CCC(C(=O)Nc3ccc(F)cc3)CC2)c2cccnc12 | nt | nt | i | nt
NC(=S)N/N=C/c1ccccc1OCCSc1ccc(Cl)cc1 | nt | nt | i | nt
CCOc1c(Br)cc(C(N)=O)cc1OCc1ccccc1 | nt | nt | i | nt
COc1ccccc1CN1CC(C(=O)N2CCN(c3ccc(F)cc3)CC2)CC1=O (stereo unspecified) | i | i | i | 41.1
CN(CC(=O)O/N=C(\N)c1ccc([N+](=O)[O-])cc1)S(=O)(=O)c1ccccc1 | i | i | i | 50.3
Cc1cc(C)nc(NS(=O)(=O)c2ccc(N/C=C\C(=O)c3ccc(Cl)cc3)cc2)n1 | i | i | 70.0 | i
O=C(CSc1nnc(CNc2cccc(C(F)(F)F)c2)n1Cc1ccco1)NCc1ccco1 | i | i | i | 68.8
Cc1nc2c([nH]c3ccccc32)c(=O)n1N | nt | nt | 100.0 | nt
O=C(CSc1nnc2ccccn12)NCc1ccco1 | nt | nt | 70.6 | nt
CC(C)n1c(=S)[nH]c2ccccc2c1=O | 36 | i | i | i
N#C/C(=C(/O)CCl)c1nc2ccccc2[nH]1 | nt | nt | i | nt
Cc1ccc2[nH]c3c(NCc4ccco4)ncnc3c2c1 | i | i | 85 | i
CC(C)OC(=O)c1c(NC(=O)CCC(=O)O)sc2c1CCCCC2 | nt | nt | 66.7 | nt
COc1cccc(CC2(CO)CCN(CC3=CC[C@H]4C[C@@H]3C4(C)C)CC2)c1 | nt | nt | i | nt
N#C/C(=C(/O)CN1C(=O)c2ccccc2C1=O)c1nc2ccccc2[nH]1 | i | 80 | i | i
COCn1c(-c2ccc(OC)cc2)nc2ccccc21 | i | i | 92 | ?
CCN(CC)S(=O)(=O)c1ccc(C)c(NC(=O)COC(=O)[C@@H]2CCCN2C(=O)c2cccs2)c1 | nt | nt | i | nt
CC1Oc2ccccc2N(CC(=O)c2ccc(F)cc2)C1=O (stereo unspecified) | nt | nt | i | nt
Cc1ccc(S(=O)(=O)N2CCOCC2)cc1C(=O)N1c2ccccc2Sc2ccccc21 | i | i | i | i
CCC(C)NC(=O)c1ccccc1NC(=O)COc1ccc(OC)cc1 (stereo unspecified) | i | i | 79 | i
SMILES | NFkB transloc inh | IL1B cytotox | Insulin prom inh | NFkB transloc pot
CC(C(=O)N1CCN(c2ccc(Cl)cc2)CC1)c1ncc(C(F)(F)F)cc1Cl (stereo unspecified) | i | i | i | i
O=C(CS(=O)(=O)c1ccccc1)Nc1nc(-c2ccc(F)cc2)cs1 | nt | nt | 75 | nt
c1ccc(COc2ccccc2CNC23CC4CC(CC(C4)C2)C3)cc1 | nt | nt | i | nt
c1coc(CNc2ncnc3nc[nH]c23)c1 | nt | nt | i | nt
Cc1ncsc1CCSc1n[nH]c(=O)n1-c1ccccc1 | i | i | i | i
CCc1ccc(NC(=O)CSc2nc3ccccc3c(=O)n2CCCC(=O)NCCCN2CCOCC2)cc1 | nt | nt | i | nt
O=C(CSc1cccc[n+]1[O-])C12CC3CC(CC(C3)C1)C2 | nt | nt | i | nt
COc1cc(/C=N/Nc2ccc(Cl)cc2)ccc1OC(=O)c1cccs1 | nt | nt | i | nt
Cn1c(=O)cc(SCC(=O)N2CCN(c3ccccn3)CC2)c2ccccc21 | i | i | nt | i
O=C(CSc1nc(-c2ccccc2)cs1)NCc1ccco1 | 50.4 | i | i | i
COc1cc2c(cc1NC(=O)CN(C)Cc1cccc(OC)c1OC)oc1ccccc12 | nt | nt | i | nt
COc1ccc(C(c2nnnn2CC2CCCO2)N2CCN(c3ccc(F)cc3)CC2)cc1 (stereo unspecified) | i | i | nt | i
CCOc1cc(-n2nc(C)c(C#N)c2N)nc(SC)n1 | i | i | 76.5 | i
Cc1cc(C(=O)Nc2c[nH]c(=O)[nH]c2=O)ccc1[N+](=O)[O-] | nt | nt | i | nt
O=C(c1cccs1)N1CCN(S(=O)(=O)N2CCCCC2)CC1 | i | 92 | i | i
COc1ccc(CNn2c(-c3cccs3)nc3ccccc3c2=O)cc1OC | nt | nt | i | nt
CCN(CC)C(c1ccc(F)cc1)c1nnnn1CC1CCCO1 (stereo unspecified) | i | i | 92.9 | i
Cc1ncsc1CCSc1nc2ccccc2c(=O)n1C | i | 79.7 | i | i
Cc1nnc(SCC(=O)c2ccc(Cl)cc2)s1 | nt | nt | 71 | nt
CCS(=O)(=O)N1CCN(c2cc3c(cc2[N+](=O)[O-])n(C)c(=O)n3C)CC1 | nt | nt | i | nt
CCCc1cc(C(N)=O)c(NC(=O)c2ccoc2C)s1 | i | i | 76 | i
Cc1cc(C)c(S(C)(=O)=O)c(N(C)N)n1 | nt | nt | 75.0 | nt
Cc1ccc(S(=O)(=O)N(C)C)cc1NC(=O)COC(=O)/C(=C/c1ccc(F)cc1)c1cccs1 | nt | nt | 64.3 | nt
COc1cccc(N2CCN(C3CC(=O)N(c4ccc(F)c(Cl)c4)C3=O)CC2)c1 (stereo unspecified) | 96 | 88 | i | i
CCCCn1cnc2c([nH]c3ccccc32)c1=O | i | i | 81.6 | i
SMILES | NFkB transloc inh | IL1B cytotox | Insulin prom inh | NFkB transloc pot
Clc1ccc(Nc2ncn[nH]2)c(Cl)c1 | nt | nt | 66 | nt
COC(=O)CSc1nnc(CNC(=O)c2cc(OC)c(OC)c(OC)c2)n1C | i | 78.4 | nt | i
COc1ccc(C(=O)c2ccc(OC)c(N)c2)cc1N | i | i | i | 70.0
Cc1cc(C)c(S(C)(=O)=O)c(N(C)NC(=O)c2c(F)cccc2F)n1 | nt | nt | i | nt
Cn1c(=O)cc(SCC(=O)N2CCN(c3ccccc3)CC2)c2ccccc21 | i | i | 85 | i
COCCNc1nc(-c2ccc(OC)cc2)c(-c2ccc(OC)cc2)s1 | nt | nt | i | nt
CCOC(=O)c1c(NC(=O)CCC(=O)O)sc2c1CCCCC2 | nt | nt | i | nt
CC(C)Cn1cnc2c1c(=O)n(CC(=O)Nc1ccc3c(c1)OCO3)c(=O)n2Cc1ccccc1 | 32.9 | 72.2 | i | i
CCCC(=O)NC(=S)Nc1ccc(Cl)cn1 | i | i | 83 | i
CC1=C(C(=O)Nc2ccc(Br)cc2)C(c2ccco2)NC(=O)N1 (stereo unspecified) | nt | nt | 68 | nt
Cc1sc(Cc2nc(O)cs2)nc1-c1ccccc1 | nt | nt | i | nt
CCN1CCCC1CN(Cc1cc2ccc(C)cc2[nH]c1=O)C(=S)Nc1ccc(F)cc1 (stereo unspecified) | nt | nt | i | nt
CC(Sc1cnccn1)C(=O)O (stereo unspecified) | nt | nt | i | nt
O=C(C1CC1)N1CCN(S(=O)(=O)c2ccc3c(c2)OCCO3)CC1 | nt | nt | i | nt
C=CCOc1cccc(C2C(C(=O)c3ccc(C)o3)=C(O)C(=O)N2Cc2ccncc2)c1 (stereo unspecified) | i | i | nt | i
CCC(C)N(CC(=O)Nc1cccc(C)c1C)C(=O)CCl (stereo unspecified) | nt | nt | 100 | nt
Cc1cccc(C)c1NC(=S)NCCSc1ccc(Cl)cc1 | nt | nt | i | nt
COc1cccc(Nc2nc3ccccc3n2C(C)C)c1 | nt | nt | 61.5 | nt
CCc1cc(OCCOCCN(C)C)ccc1Cl | nt | nt | i | nt
COc1ccc(-c2ccc(-c3nc4c(c(=O)[nH]c(=O)n4Cc4ccccc4)n3C)o2)c([N+](=O)[O-])c1 | nt | nt | i | nt
CC(C)c1cc(C(N)=O)c(NC(=O)C2CCC2)s1 | i | i | 81 | i
CCOc1cccc(C2C(C(=O)c3ccc(C)o3)=C(O)C(=O)N2Cc2ccncc2)c1 (stereo unspecified) | 30 | i | i | i
